The source of these data is PubChem BioAssay.

Each structure is given as a SMILES string. Active and inactive are the calls of the source. Unless noted, how the calls were made is not given here.

The test system of assay [1] is Wnt5a (protein binding on small-molecule microarray). The experiment in a line: small molecules binding Wnt5a protein – biophysical, small-molecule microarray, 635/667 nm fluorescence, primary screen (AID 1142).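 Further: fluorescence read at 667 nm with signal to noise per printed feature.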 To be noted: 635 nm fluorescence, higher = more signal.
The nature of assay [2]: ATP-based viability of Huh7 replicon cells – cell-based, CellTiter-Glo luminescence, basal, 48 h, cytotoxicity control for HCV replication inhibitor project, primary screen (AID 1143).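 Further: Huh7 hepatoma cells carrying a hepatitis C replication reporter with no stimulus; test concentration not given here.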 The note with it: higher = more signal, called active from +8 up or from −8 down. Background: Replicon systems follow genome replication, usually without infectious particles.
Assay [3] can be described thus: Pseudomonas biofilm growth suppression – PAO1 strain, BacTiter-Glo luminescence, LB-PBS, primary screen (AID 1144). The note with it: P. aeruginosa PAO1 biofilm, 12 h, higher = more signal.
Assay [4] in a line: basal CRE-LacZ reporter activity in PC12 – cell-based, unstimulated, primary screen (AID 1145). To be noted: no forskolin, luminescence, 4.5 h, higher = more signal, called active from +8 up or from −8 down.
The nature of assay [5]: forskolin-driven CRE-LacZ activity in PC12 – cell-based, CRE-LacZ reporter, forskolin-stimulated, primary screen (AID 1146).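 Further: PC12 cells with 6xCRE LacZ reporter stimulated by forskolin 10 µM; beta-galactosidase reporter signal reflecting CREB driven transcription.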 To be noted: luminescence, 4.5 h, higher = more signal, called active from +8 up or from −8 down.
In assay [6] the target is Streptavidin (Streptomyces avidinii) (UniProt P22629). Nature of the assay: compounds binding control protein streptavidin – biophysical, small-molecule microarray, 635/667 nm fluorescence, artefact control for SMM compound annotation, primary screen (AID 1147).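 Further: signal reflects streptavidin binding to arrayed compounds as a control protein.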 The note with it: higher = more signal.
Sequence of Streptavidin (Streptomyces avidinii) (P22629 whole entry, looked up): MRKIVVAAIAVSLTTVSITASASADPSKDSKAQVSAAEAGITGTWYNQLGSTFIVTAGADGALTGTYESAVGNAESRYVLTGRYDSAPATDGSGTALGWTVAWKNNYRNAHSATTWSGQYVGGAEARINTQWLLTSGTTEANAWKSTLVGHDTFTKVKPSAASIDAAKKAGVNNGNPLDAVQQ
Assay [7] can be described thus: probe aInhba binding on compound microarray – biochemical, small-molecule microarray, 635/667 nm fluorescence, primary screen (AID 1148).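 Further: score merges 667nm spot fluorescence with signal-to-noise for antibody binding to printed compounds.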 The note with it: higher = more signal.
For assay [8], the target named is Torsin-1A (Homo sapiens) (UniProt O14656). Nature of the assay: TOR1A wild-type binding on microarray – cell lysate, small-molecule microarray, lysate, 635/667 nm, primary screen (AID 1149). The note with it: COS7 hTOR1A-WT lysate, 635 nm fluorescence, higher = more signal.
Sequence of Torsin-1A (Homo sapiens) (O14656 whole entry, looked up): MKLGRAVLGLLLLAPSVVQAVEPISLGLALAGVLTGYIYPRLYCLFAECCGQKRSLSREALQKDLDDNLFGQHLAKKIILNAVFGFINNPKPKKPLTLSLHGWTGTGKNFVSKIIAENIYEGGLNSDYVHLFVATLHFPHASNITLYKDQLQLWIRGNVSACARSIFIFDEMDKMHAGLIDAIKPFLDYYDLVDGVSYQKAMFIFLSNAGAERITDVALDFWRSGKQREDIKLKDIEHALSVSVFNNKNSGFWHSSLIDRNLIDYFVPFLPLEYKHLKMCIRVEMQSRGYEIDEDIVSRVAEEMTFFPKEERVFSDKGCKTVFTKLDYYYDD
Assay [9] shares this target. The experiment in a line: torsin A mutant lysate binding on microarrays – cell lysate, small-molecule microarray, COS7 lysate, 635/667 nm fluorescence, primary screen (AID 1150).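 Further: score pools 667 nm emission and signal to noise measuring lysate protein binding.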 The note with it: COS7 hTOR1A mutant lysate, 635 nm fluorescence, higher = more signal.
Assay [10] concerns Sonic hedgehog protein (Shh). The experiment in a line: Sonic hedgehog microarray binding compounds – biochemical, small-molecule microarray, 635/667 nm fluorescence, primary screen (AID 1151).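 Further: Shh protein binding to compounds spotted on small-molecule microarray slides; score combines spot fluorescence intensity with signal-to-noise across triplicate slides.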 The note with it: 635 nm fluorescence, higher = more signal.
Assay [11] is described as follows: optical density shifts of acrAB sulA E. coli – strain DRC41, OD650, 48 h, E. coli filamentation inducer project, primary screen (AID 1152).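 Further: E. coli MC1000 strain DRC41 lacking acrAB efflux pump and sulA.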 The note with it: higher = more signal, called active from +8 up or from −8 down.
Assay [12] in a line: probe aLefty1 binding on compound microarray – biochemical, small-molecule microarray, 635/667 nm fluorescence, primary screen (AID 1153).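 Further: score merges spot fluorescence with signal-to-noise ratio from the scanned slide images.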 The note with it: higher = more signal.
A short description of assay [13]: plasmodial surface anion channel blockers, osmotic lysis – cell-based, P. falciparum Indochina, OD700, 1 h, primary screen (AID 1154). The note with it: P. falciparum Indochina infected RBC osmotic lysis, higher = more signal, called active from +8 up or from −8 down.
The nature of assay [14]: plasmodial surface anion channel blockers, osmotic lysis – cell-based, P. falciparum Indochina, OD700, 2 h, primary screen (AID 1155).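 Further: lysis reports solute entry through the parasite surface anion channel PSAC.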 To be noted: P. falciparum Indochina infected erythrocytes, higher = more signal, called active from +8 up or from −8 down.
Assay [15] in a line: changes in parasitized red cell lysis, either direction – P. falciparum Indochina, OD700, 3 h, PSAC antagonist project, primary screen (AID 1156). The note with it: P. falciparum-infected erythrocytes, osmotic lysis, higher = more signal, called active from +8 up or from −8 down.
A short description of assay [16]: plasmodial surface anion channel blockers, osmotic lysis – cell-based, P. falciparum Indochina, OD700, 18 h, primary screen (AID 1157). The note with it: P. falciparum Indochina infected erythrocytes, osmotic lysis OD700, 18 h; higher = more signal, called active from +8 up or from −8 down.
Assay [17] can be described thus: S6 kinase pathway phospho-S6 level changes – cell-based, A549, cytoblot, luminescence, serum-stimulated, primary screen (AID 1158).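 Further: serum-stimulated A549 lung adenocarcinoma cells; signal is phosphorylated S6 detected by cytoblot immunostaining with HRP secondary.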 To be noted: 5 h, higher = more signal.
Assay [18] concerns the target NADPH oxidase 2 (Homo sapiens) (UniProt P04839). The experiment in a line: compounds shifting NOX2 Amplex Red fluorescence – cell-based, HEK293-NOX2, PMA-stimulated, NOX inhibitor project, primary screen (AID 1159). Further: test concentration not given here. To be noted: 45 min, higher = more signal, called active from +8 up or from −8 down.
For assay [19], the target named is NADPH oxidase 4 (Homo sapiens) (UniProt Q9NPH5). The experiment in a line: compounds shifting NOX4 Amplex Red fluorescence – cell-based, HEK293-NOX4, tetracycline-induced, NOX inhibitor project, primary screen (AID 1160). To be noted: HEK293-NOX4, Amplex Red H2O2 fluorescence, 45 min; higher = more signal, called active from +8 up or from −8 down.
Sequence of NADPH oxidase 4 (Homo sapiens) (Q9NPH5 whole entry, looked up): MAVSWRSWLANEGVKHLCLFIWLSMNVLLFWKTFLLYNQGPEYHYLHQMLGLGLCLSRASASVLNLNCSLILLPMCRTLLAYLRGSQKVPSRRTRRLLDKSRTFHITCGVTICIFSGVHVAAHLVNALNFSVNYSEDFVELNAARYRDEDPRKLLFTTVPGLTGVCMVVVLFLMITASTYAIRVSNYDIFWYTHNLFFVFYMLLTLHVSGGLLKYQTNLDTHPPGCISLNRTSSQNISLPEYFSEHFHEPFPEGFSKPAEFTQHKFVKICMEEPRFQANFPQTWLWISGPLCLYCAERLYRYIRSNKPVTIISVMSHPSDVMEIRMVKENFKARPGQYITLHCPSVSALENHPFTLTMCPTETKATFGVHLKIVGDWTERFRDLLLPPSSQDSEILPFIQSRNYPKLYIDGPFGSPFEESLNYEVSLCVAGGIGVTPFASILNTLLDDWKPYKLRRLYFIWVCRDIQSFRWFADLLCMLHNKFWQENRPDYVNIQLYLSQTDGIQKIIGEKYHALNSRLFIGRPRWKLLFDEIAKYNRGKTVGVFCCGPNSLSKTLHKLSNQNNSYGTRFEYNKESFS
Assay [20] addresses NADPH oxidase 5 (Homo sapiens) (UniProt Q96PH1). The experiment in a line: compounds shifting NOX5 Amplex Red fluorescence – cell-based, HEK293-NOX5, NOX inhibitor project, primary screen (AID 1161). The note with it: HEK293-NOX5, ionomycin, 45 min, higher = more signal.

Sequence of NADPH oxidase 5 (Homo sapiens) (Q96PH1 whole entry, looked up): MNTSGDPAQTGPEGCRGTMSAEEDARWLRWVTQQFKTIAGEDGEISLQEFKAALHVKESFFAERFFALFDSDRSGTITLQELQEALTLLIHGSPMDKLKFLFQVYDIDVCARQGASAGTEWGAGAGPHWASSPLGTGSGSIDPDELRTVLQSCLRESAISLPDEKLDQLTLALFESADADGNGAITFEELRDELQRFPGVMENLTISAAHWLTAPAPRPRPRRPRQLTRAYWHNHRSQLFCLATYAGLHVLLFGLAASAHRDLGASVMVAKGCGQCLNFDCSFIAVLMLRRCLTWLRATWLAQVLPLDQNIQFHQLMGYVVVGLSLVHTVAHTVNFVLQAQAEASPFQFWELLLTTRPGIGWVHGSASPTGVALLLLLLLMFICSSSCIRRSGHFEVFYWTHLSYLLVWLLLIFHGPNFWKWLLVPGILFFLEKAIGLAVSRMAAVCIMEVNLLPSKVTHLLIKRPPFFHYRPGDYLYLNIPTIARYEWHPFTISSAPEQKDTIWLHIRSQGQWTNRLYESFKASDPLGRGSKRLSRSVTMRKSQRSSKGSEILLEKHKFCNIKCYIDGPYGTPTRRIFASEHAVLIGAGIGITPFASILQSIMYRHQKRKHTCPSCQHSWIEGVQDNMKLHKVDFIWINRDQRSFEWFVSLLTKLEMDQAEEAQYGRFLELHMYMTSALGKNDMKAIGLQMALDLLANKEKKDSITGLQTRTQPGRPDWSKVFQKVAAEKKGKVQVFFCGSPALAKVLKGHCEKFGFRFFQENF
Sequence of NADPH oxidase 2 (Homo sapiens) (P04839 whole entry, looked up): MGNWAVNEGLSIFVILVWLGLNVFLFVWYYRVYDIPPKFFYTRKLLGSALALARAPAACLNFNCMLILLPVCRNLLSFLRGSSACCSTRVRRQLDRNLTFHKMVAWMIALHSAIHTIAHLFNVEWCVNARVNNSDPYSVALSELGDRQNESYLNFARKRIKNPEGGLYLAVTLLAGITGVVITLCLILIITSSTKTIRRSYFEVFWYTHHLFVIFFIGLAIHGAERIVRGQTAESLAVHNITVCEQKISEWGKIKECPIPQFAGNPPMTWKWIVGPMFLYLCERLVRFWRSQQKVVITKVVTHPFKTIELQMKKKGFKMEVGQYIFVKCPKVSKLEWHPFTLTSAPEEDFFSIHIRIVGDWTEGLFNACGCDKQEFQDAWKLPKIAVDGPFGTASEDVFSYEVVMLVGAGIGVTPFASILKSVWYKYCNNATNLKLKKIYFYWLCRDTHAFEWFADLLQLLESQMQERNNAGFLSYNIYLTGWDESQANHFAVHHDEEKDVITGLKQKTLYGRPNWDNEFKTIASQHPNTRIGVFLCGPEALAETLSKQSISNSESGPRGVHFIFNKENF

Take `O=C1C=C[C@@H](O)[C@@H]2[C@@H]3C(=O)N(c4cccc(Oc5ccccc5)c4)C(=O)[C@@H]3CC[C@@H]12`: the composite z-score in [1] was -0.136; in assay [6] it was 0.061; in assay [7], -0.128; with Torsin-1A (Homo sapiens) [8], 0.96; in the assay with Torsin-1A (Homo sapiens) [9], -0.118; in assay [10], 0.64. In assay [12], this compound came in with a composite z-score of -0.103. Besides, the z-score in assay [2] was -3.63 (inactive); in [3], -0.743 (inactive); in assay [4], 1.43 (inactive); in [5], -0.358 (inactive); in assay [11] it was -1.65 (inactive); in assay [13], 0.641 (inactive). For the same compound, the z-score in assay [14] was -0.158 (inactive); in assay [15], -0.441 (inactive); in assay [16] it was -1.07 (inactive); in assay [17], 0.249; in [18] it was 0.472 (inactive); in [19], -0.433 (inactive). For the same compound, the z-score in assay [20] was 0.283.

With `COC(=O)CC=C[C@@H](C)[C@@H](C=NOC(C)CN1CCCc2nc(C)c(C)cc21)NS(=O)(=O)c1ccc(C)cc1` (stereo not given in full), the composite z-score in assay [1] was 0.448; in [6] it was -0.176; in [7], 0.0982; with Torsin-1A (Homo sapiens) [8], 0.308; with Torsin-1A (Homo sapiens) [9], 0.309; in [10], 0.791. In [12], this compound displayed a composite z-score of 0.119. For the same compound, the z-score in assay [2] is -0.214 (inactive); in assay [3] it was 1.42 (inactive); in assay [4], 0.0013 (inactive); in assay [5], 0.541 (inactive); in [11], 0.364 (inactive); in assay [13] it was 2.52 (inactive). Also, the z-score in assay [14] is 0.584 (inactive); in assay [15], 0.201 (inactive); in [16] it was 0.49 (inactive); in [17], -0.929; in assay [18] it was -0.134 (inactive); in assay [19] it was 0.283 (inactive). Also, the z-score in assay [20] is -0.736.

On to `O=C1[C@H]2[C@H]3[C@H](O)[C@H](O)CC(=NO[C@@H]4O[C@H](CO)[C@@H](O)[C@H](O)[C@H]4O)[C@@H]3CC[C@H]2C(=O)N1c1cccc(Oc2ccccc2)c1`, for which the composite z-score in assay [1] is 0.0469; in assay [6], 0.532; in [7], -0.0504; in the assay with Torsin-1A (Homo sapiens) [8], 0.787; with Torsin-1A (Homo sapiens) [9], 0.0995; in [10], 0.828. The compound also yielded a composite z-score in assay [12] of -0.0967. Besides, the z-score in assay [2] is 0.353 (inactive); in [3], -0.774 (inactive); in [4] it was 0.967 (inactive); in [5] it was 0.314 (inactive); in [11], -0.192 (inactive); in assay [13] it was -0.612 (inactive). For the same compound, the z-score in assay [14] was -0.0313 (inactive); in [15], 0.271 (inactive); in assay [16], 0.0606 (inactive); in assay [17], -0.263; in assay [18], 0.614 (inactive); in [19] it was 1.02 (inactive). In addition, in [20], the z-score is 0.544.

Take `CC(C)(C)N1C(=O)[C@H]2[C@H]3[C@H](O)[C@H](O)CC(=NNC(=O)OCc4ccccc4)[C@H]3CC[C@H]2C1=O`: the composite z-score in assay [1] was 0.0281; in assay [6] it was -0.107; in assay [7], 0.125; with Torsin-1A (Homo sapiens) [8], 0.436; with Torsin-1A (Homo sapiens) [9], 0.591; in assay [10], 0.897. This compound also showed a composite z-score in assay [12] of -0.0966. Also, the z-score in assay [2] is -3.97 (inactive); in assay [3], -0.497 (inactive); in [4], 1.34 (inactive); in assay [5] it was 0.549 (inactive); in assay [11] it was -1.57 (inactive); in [13], 0.988 (inactive). Moreover, the z-score in assay [14] is -0.0262 (inactive); in [15], 0.374 (inactive); in assay [16] it was -1.13 (inactive); in assay [17] it was 0.827; in [18], -1.18 (inactive); in [19], -0.074 (inactive). The z-score in [20] is -1.11.
